# Data as given in PubChem BioAssay (EPA / NIEHS).
# Calls of active or inactive are those of the source. The calls were made as follows: active = hit-call score of the fitted dose curve at least 0.9, where 1 is the maximum; inactive = score below 0.9.
# How the values were obtained:
# [1] = read-out: Vascular endothelial growth factor receptor 2 (Homo sapiens) (UniProt P35968); test: BSK_4H_VEGFRII: BioMAP Diversity Plus: 4H Assay for Vascular endothelial growth factor receptor 2 (VEGFR2) Biomarker Activity (AID 2283031); conditions: primary human endothelial cells (HUVEC); actives raise or lower the signal;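 as to AC50: cell-surface VEGFR2 protein level quantified by ELISA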
# Method in brief: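 Primary human umbilical vein endothelial cells (4H system), 24 h exposure; cell-surface VEGFR2 measured by ELISA. Bidirectional fitting versus DMSO; cytotoxicity checked in parallel by SRB total-protein staining.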
# [2] = read-out: Human Leukocyte Antigen - DR isotype (HLADR), HLA-DRA (gene 3122); test: BSK_BE3C_HLADR: BioMAP Diversity Plus: BE3C Assay for Human Leukocyte Antigen - DR isotype (HLADR) Biomarker Activity (AID 2283032); conditions: primary human bronchial epithelial cells; actives raise or lower the signal
# Method in brief: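 Signal came from an ELISA for HLA-DR in human bronchial epithelial primary cells harvested 24 h after treatment; gain- and loss-of-signal fitting used DMSO controls as reference.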
# [3] = read-out: Vascular cell adhesion molecule 1 (VCAM1), VCAM1 (gene 7412); test: BSK_4H_VCAM1: BioMAP Diversity Plus: 4H Assay for Vascular cell adhesion molecule 1 (VCAM1) Biomarker Activity (AID 2283033); conditions: primary human endothelial cells (HUVEC); actives raise or lower the signal;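 as to outcome: cell-surface VCAM-1 protein measured by ELISA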
# Method in brief: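 Endpoint derived from bidirectional fitting against DMSO controls of VCAM-1 ELISA signal in umbilical vein endothelial cells sampled at 24 h following treatment.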
# [4] = read-out: Interferon-gamma inducible Protein 10 (IP10), CXCL10 (gene 3627); test: BSK_BE3C_IP10: BioMAP Diversity Plus: BE3C Assay for Interferon-gamma inducible Protein 10 (IP10) Biomarker Activity (AID 2283034); conditions: primary human bronchial epithelial cells; actives raise or lower the signal
# Method in brief: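 Using primary human bronchial epithelial cultures, the assay captures IP-10 by ELISA one day (24 h) after exposure. Parallel SRB staining of total protein flags overt cytotoxicity. Fits run bidirectionally relative to DMSO.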
# [5] = read-out: Monokine induced gamma interferon (MIG), CXCL9 (gene 4283); test: BSK_BE3C_MIG: BioMAP Diversity Plus: BE3C Assay for Monokine induced gamma interferon (MIG) Biomarker Activity (AID 2283035); conditions: primary human bronchial epithelial cells; actives raise or lower the signal;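 as to outcome: MIG protein measured by ELISA in BE3C cultures after 24 h of dosing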
# Method in brief: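 ELISA read-out of MIG in human lung bronchial epithelial primary cultures, 24 h post-dosing. Bidirectional curve fit vs DMSO baseline.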
# [6] = read-out: Transforming growth factor beta 1 (TGFb1), TGFB1 (gene 7040); test: BSK_BE3C_TGFb1: BioMAP Diversity Plus: BE3C Assay for Transforming growth factor beta 1 (TGFb1) Biomarker Activity (AID 2283036;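 also: TGF-b1 protein level measured by ELISA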); conditions: primary human bronchial epithelial cells; actives raise or lower the signal
# Method in brief: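 In this human primary bronchial epithelial system, an ELISA quantified TGF-b1 one day after dosing. Endpoint changes in either direction were fitted relative to DMSO.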
# [7] = read-out: Plasminogen activator inhibitor-1 (PAI1), SERPINE1 (gene 5054); test: BSK_BE3C_PAI1: BioMAP Diversity Plus: BE3C Assay for Plasminogen activator inhibitor-1 (PAI1) Biomarker Activity (AID 2283037); conditions: primary human bronchial epithelial cells; actives raise or lower the signal
# Method in brief: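 PAI-1 biomarker levels in treated human bronchial epithelial cells are determined by ELISA at 24 h. Both increases and decreases relative to DMSO are fitted.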
# [8] = read-out: urokinase plasminogen activator (uPA), PLAU (gene 5328); test: BSK_BE3C_uPA: BioMAP Diversity Plus: BE3C Assay for urokinase plasminogen activator (uPA) Biomarker Activity (AID 2283038); conditions: primary human bronchial epithelial cells; actives raise or lower the signal;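 as to outcome: uPA protein level quantified by ELISA in cell cultures; uPA read one day after compound addition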
# Method in brief: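 Primary human bronchial epithelial cells, uPA measured by ELISA 24 h after dosing. Bidirectional change relative to DMSO; cytotoxicity checked in parallel cultures by sulforhodamine B total-protein staining.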
# [9] = read-out: Urokinase-type plasminogen activator receptor (uPAR), PLAUR (gene 5329); test: BSK_BE3C_uPAR: BioMAP Diversity Plus: BE3C Assay for Urokinase-type plasminogen activator receptor (uPAR) Biomarker Activity (AID 2283039); conditions: primary human bronchial epithelial cells; actives raise or lower the signal;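 as to outcome: uPAR protein level measured by ELISA on the cells; cells exposed to compound for one day before measurement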
# Method in brief: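 A uPAR ELISA serves as the readout, taken 24 h after treating primary human bronchial epithelial cells. Responses in either direction are fitted against DMSO, which defines baseline activity.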
# [10] = read-out: Interleukin-6 (IL6), IL6 (gene 3569); test: BSK_CASM3C_IL6: BioMAP Diversity Plus: CASM3C Assay for Interleukin-6 (IL6) Biomarker Activity for (AID 2283040); conditions: primary human coronary artery smooth muscle cells; actives raise or lower the signal
# [11] = read-out: Tissue plasminogen activator (tPA), PLAT (gene 5327); test: BSK_BE3C_tPA: BioMAP Diversity Plus: BE3C Assay for Tissue plasminogen activator (tPA) Biomarker Activity (AID 2283041); conditions: primary human bronchial epithelial cells; actives raise or lower the signal;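 as to outcome: tPA level quantified by ELISA one day after compound addition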
# Method in brief: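 Bidirectional curve fitting relative to DMSO defined activity, with tPA detected by ELISA in chemically treated human bronchial epithelial primary cells at 24 hours.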
# [12] = read-out: Interleukin-8 (IL8), CXCL8 (gene 3576); test: BSK_CASM3C_IL8: BioMAP Diversity Plus: CASM3C Assay for Interleukin-8 (IL8) Biomarker Activity (AID 2283042); conditions: primary human coronary artery smooth muscle cells; actives raise or lower the signal;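 also: IL-8 protein level quantified by ELISA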
# [13] = read-out: Human Leukocyte Antigen - DR isotype (HLADR), HLA-DRA (gene 3122); test: BSK_CASM3C_HLADR: BioMAP Diversity Plus: CASM3C Assay for Human Leukocyte Antigen - DR isotype (HLADR) Biomarker Activity (AID 2283043); conditions: primary human coronary artery smooth muscle cells; actives raise or lower the signal;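 also: cell-surface HLA-DR protein level quantified by ELISA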
# [14] = read-out: Macrophage colony-stimulating factor (MCSF), CSF1 (gene 1435); test: BSK_CASM3C_MCSF: BioMAP Diversity Plus: CASM3C Assay for Macrophage colony-stimulating factor (MCSF) Biomarker Activity (AID 2283044); conditions: primary human coronary artery smooth muscle cells; actives raise or lower the signal;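 also: M-CSF protein amount quantified by ELISA after 24 h exposure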
# [15] = read-out: Low-density lipoprotein receptor (LDLR), LDLR (gene 3949); test: BSK_CASM3C_LDLR: BioMAP Diversity Plus: CASM3C Assay for Low-density lipoprotein receptor (LDLR) Biomarker Activity (AID 2283045); conditions: primary human coronary artery smooth muscle cells; actives raise or lower the signal;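 also: LDLR protein level on the cell surface quantified by ELISA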
# [16] = read-out: Monocyte Chemoattractant Protein-1 (MCP1), CCL2 (gene 6347); test: BSK_CASM3C_MCP1: BioMAP Diversity Plus: CASM3C Assay for Monocyte Chemoattractant Protein-1 (MCP1) Biomarker Activity (AID 2283046); conditions: primary human coronary artery smooth muscle cells; actives raise or lower the signal;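 also: MCP-1 level quantified by ELISA 24 h after dosing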
# [17] = BSK_CASM3C_Proliferation: Cell Proliferation Assessment in the BioMAP Diversity Plus: CASM3C Assay (AID 2283047); conditions: primary human coronary artery smooth muscle cells;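 also: sulforhodamine B total protein stain as relative cell number at 560 nm; sub-confluent cells exposed 48 h before staining; fitted both ways against DMSO so gain or loss of cell number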
# [18] = read-out: Monokine induced gamma interferon (MIG), CXCL9 (gene 4283); test: BSK_CASM3C_MIG: BioMAP Diversity Plus: CASM3C Assay for Monokine induced gamma interferon (MIG) Biomarker Activity (AID 2283048); conditions: primary human coronary artery smooth muscle cells; actives raise or lower the signal;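 also: MIG protein level measured by ELISA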
# [19] = read-out: serum amyloid A (SAA), SAA1 (gene 6288); test: BSK_CASM3C_SAA: BioMAP Diversity Plus: CASM3C Assay for serum amyloid A (SAA) Biomarker Activity (AID 2283049); conditions: primary human coronary artery smooth muscle cells; actives raise or lower the signal;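 also: SAA protein level quantified by ELISA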
# [20] = BSK_CASM3C_SRB: Viability Assessment in the BioMAP Diversity Plus: CASM3C Assay (AID 2283050); conditions: primary human coronary artery smooth muscle cells;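 also: cells exposed to compound for 24 h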
smiles,measurement,setting,value
ClC1=C(Cl)[C@]2(Cl)[C@H]3[C@H]([C@@H]4C=C[C@H]3C4)[C@@]1(Cl)C2(Cl)Cl,AC50,[1],29.4 µM (active)
same,outcome,[2],inactive
same,AC50,[3],33.9 µM (active)
same,AC50,[4],30.3 µM (active)
same,outcome,[5],inactive
same,outcome,[6],inactive
same,AC50,[7],34 µM (active)
same,outcome,[8],inactive
same,outcome,[9],inactive
same,outcome,[10],inactive
same,outcome,[11],inactive
same,AC50,[12],37.4 µM (active)
same,AC50,[13],34 µM (active)
same,AC50,[14],29 µM (active)
same,AC50,[15],32.6 µM (active)
same,AC50,[16],34 µM (active)
same,AC50,[17],34.3 µM (active)
same,AC50,[18],31.6 µM (active)
same,AC50,[19],31.7 µM (active)
same,AC50,[20],31.3 µM (active)
N#CC(Br)Br,outcome,[1],inactive
same,outcome,[2],inactive
same,outcome,[3],inactive
same,outcome,[4],inactive
same,outcome,[5],inactive
same,outcome,[7],inactive
same,outcome,[8],inactive
same,outcome,[9],inactive
same,outcome,[10],inactive
same,outcome,[11],inactive
same,outcome,[12],inactive
same,outcome,[13],inactive
same,outcome,[14],inactive
same,outcome,[15],inactive
same,outcome,[16],inactive
same,outcome,[17],inactive
same,outcome,[18],inactive
same,outcome,[19],inactive
same,outcome,[20],inactive
CCCSC(=O)N(CCC)CCC,outcome,[1],inactive
same,outcome,[2],inactive
same,outcome,[3],inactive
same,outcome,[4],inactive
same,outcome,[5],inactive
same,outcome,[6],inactive
same,outcome,[7],inactive
same,outcome,[8],inactive
same,outcome,[9],inactive
same,outcome,[10],inactive
same,outcome,[11],inactive
same,outcome,[12],inactive
same,outcome,[13],inactive
same,outcome,[14],inactive
same,outcome,[15],inactive
same,outcome,[16],inactive
same,outcome,[17],inactive
same,outcome,[18],inactive
same,outcome,[19],inactive
same,outcome,[20],inactive
O=Cc1ccco1,outcome,[1],inactive
same,outcome,[2],inactive
same,outcome,[3],inactive
same,outcome,[4],inactive
same,outcome,[5],inactive
same,outcome,[7],inactive
same,outcome,[8],inactive
same,outcome,[9],inactive
same,outcome,[10],inactive
same,outcome,[11],inactive
same,outcome,[12],inactive
same,outcome,[13],inactive
same,outcome,[14],inactive
same,outcome,[15],inactive
same,outcome,[16],inactive
same,outcome,[17],inactive
same,outcome,[18],inactive
same,outcome,[19],inactive
same,outcome,[20],inactive
Cc1ccc(N)c(N)c1,outcome,[1],inactive
same,outcome,[2],inactive
same,AC50,[3],8.05 µM (active)
same,outcome,[4],inactive
same,outcome,[5],inactive
same,outcome,[6],inactive
same,outcome,[7],inactive
same,outcome,[8],inactive
same,outcome,[9],inactive
same,outcome,[10],inactive
same,outcome,[11],inactive
same,outcome,[12],inactive
same,outcome,[13],inactive
same,outcome,[14],inactive
same,outcome,[15],inactive
same,outcome,[16],inactive
same,outcome,[17],inactive
same,outcome,[18],inactive
same,outcome,[19],inactive
same,outcome,[20],inactive
OCCOCCO,outcome,[1],inactive
same,outcome,[2],inactive
same,outcome,[3],inactive
same,outcome,[4],inactive
same,outcome,[5],inactive
same,outcome,[7],inactive
same,outcome,[8],inactive
same,outcome,[9],inactive
same,outcome,[10],inactive
same,outcome,[11],inactive
same,outcome,[12],inactive
same,outcome,[13],inactive
same,outcome,[14],inactive
same,outcome,[15],inactive
same,outcome,[16],inactive
same,outcome,[17],inactive
same,outcome,[18],inactive
same,outcome,[19],inactive
same,outcome,[20],inactive
Clc1ccc(Cl)c(Cl)c1,outcome,[1],inactive
same,outcome,[2],inactive
same,outcome,[3],inactive
same,outcome,[4],inactive
same,outcome,[5],inactive
same,outcome,[6],inactive
same,outcome,[7],inactive
same,outcome,[8],inactive
same,outcome,[9],inactive
same,outcome,[10],inactive
same,outcome,[11],inactive
same,outcome,[12],inactive
same,outcome,[13],inactive
same,outcome,[14],inactive
same,outcome,[15],inactive
same,outcome,[16],inactive
same,outcome,[17],inactive
same,outcome,[18],inactive
same,outcome,[19],inactive
same,outcome,[20],inactive
CC(C)(O)c1cnn2c(-c3ccc(F)c(-c4c(F)cccc4C#N)c3)cnc2n1,outcome,[1],inactive
same,AC50,[2],36.5 µM (active)
same,outcome,[3],inactive
same,AC50,[4],31.7 µM (active)
same,AC50,[5],36.9 µM (active)
same,AC50,[7],32.1 µM (active)
same,AC50,[8],30.2 µM (active)
same,AC50,[9],36.5 µM (active)
same,outcome,[10],inactive
same,AC50,[11],25.3 µM (active)
same,outcome,[12],inactive
same,AC50,[13],32.9 µM (active)
same,outcome,[14],inactive
same,outcome,[15],inactive
same,outcome,[16],inactive
same,AC50,[17],26.1 µM (active)
same,outcome,[18],inactive
same,outcome,[19],inactive
same,outcome,[20],inactive
